Our source for the binding signal values is PMC7862700, “An all-to-all approach to the identification of sequence-specific readers for epigenetic DNA modifications on cytosine”.

Holding throughout (assay): DAPPL (digital affinity profiling via proximity ligation, sequencing); 10 mM Tris-HCl pH 7.5, 50 mM NaCl, 1 mM DTT, 4% glycerol, room temperature, 30 min; GST-TFs on glutathione beads, 16-mer random dsDNA library, 0.1% formaldehyde crosslink after washing; high values mean tight binding
Assay [1] has as its target T1, FEV (Homo sapiens, UniProt Q99581 1-238).
T1 sequence: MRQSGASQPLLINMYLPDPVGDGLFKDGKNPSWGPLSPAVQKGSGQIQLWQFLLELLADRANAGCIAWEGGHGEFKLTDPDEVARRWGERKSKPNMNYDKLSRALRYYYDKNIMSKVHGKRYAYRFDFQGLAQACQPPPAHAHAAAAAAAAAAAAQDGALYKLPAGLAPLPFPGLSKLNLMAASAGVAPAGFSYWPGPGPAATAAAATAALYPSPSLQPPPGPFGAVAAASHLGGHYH
As to conditions: protein: recombinant; tags: N-terminal GST; dsDNA, one strand shown. The method, boiled down:
(§1)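 Human transcription factors fused to GST were expressed in yeast, captured on glutathione beads, given DNA barcodes and pooled with a GST-only negative control. Pools were incubated with 200 nmole of a 16-mer random double-stranded DNA library in Tris/NaCl/DTT/glycerol buffer at room temperature for 30 min. They were then washed, crosslinked with 0.1% formaldehyde, proximity-ligated (BsaI/T4 ligase, 1 h, 37 °C), PCR-amplified and sequenced on an Illumina NextSeq500. Binding signal is each 6-mer's read frequency for a factor divided by its frequency for the GST control.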

The target of assay [2] is ETV5 (Homo sapiens, UniProt P41161 1-510). To be noted: protein: recombinant; tags: N-terminal GST; dsDNA, one strand shown. The method, boiled down:
as §1

The target of assay [3] is HSF1 (Homo sapiens, UniProt Q00613 1-529). As to conditions: protein: recombinant; tags: N-terminal GST; chain copies: 3; dsDNA, one strand shown. The procedure, abridged:
as §1

Assay [4] addresses T2, SPIC (Homo sapiens, UniProt Q8N5J4 1-248).
T2 sequence: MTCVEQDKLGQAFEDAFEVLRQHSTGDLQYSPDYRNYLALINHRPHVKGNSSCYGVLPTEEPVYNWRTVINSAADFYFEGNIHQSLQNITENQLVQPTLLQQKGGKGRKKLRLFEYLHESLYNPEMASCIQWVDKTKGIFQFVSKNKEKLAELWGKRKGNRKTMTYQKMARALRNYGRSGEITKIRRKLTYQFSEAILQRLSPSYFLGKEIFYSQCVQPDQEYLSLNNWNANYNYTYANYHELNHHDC
As to conditions: protein: recombinant; tags: N-terminal GST; dsDNA, one strand shown. The method, boiled down: as §1

In assay [5] the target is ELF4 (Homo sapiens, UniProt Q99607 1-663). As to conditions: protein: recombinant; tags: N-terminal GST; dsDNA, one strand shown. The procedure, abridged:
as §1

Assay [6] addresses T3, ELK4 (Homo sapiens, UniProt P28324-2 1-405).
T3 sequence: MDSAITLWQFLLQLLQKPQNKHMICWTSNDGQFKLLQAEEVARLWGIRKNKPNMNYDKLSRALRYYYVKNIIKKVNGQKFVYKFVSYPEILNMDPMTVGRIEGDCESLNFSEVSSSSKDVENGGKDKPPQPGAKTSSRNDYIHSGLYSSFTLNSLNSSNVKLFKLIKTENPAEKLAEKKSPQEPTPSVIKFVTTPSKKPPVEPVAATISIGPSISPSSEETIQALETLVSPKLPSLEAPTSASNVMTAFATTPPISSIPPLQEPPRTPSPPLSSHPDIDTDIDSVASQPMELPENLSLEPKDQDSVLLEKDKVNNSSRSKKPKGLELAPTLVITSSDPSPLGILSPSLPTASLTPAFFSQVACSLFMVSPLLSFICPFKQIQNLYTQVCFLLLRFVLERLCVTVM
To be noted: protein: recombinant; tags: N-terminal GST; dsDNA, one strand shown. The procedure, abridged: as §1

Assay [7] has as its target T4, ETV2 (Homo sapiens, UniProt O00321 1-342).
T4 sequence: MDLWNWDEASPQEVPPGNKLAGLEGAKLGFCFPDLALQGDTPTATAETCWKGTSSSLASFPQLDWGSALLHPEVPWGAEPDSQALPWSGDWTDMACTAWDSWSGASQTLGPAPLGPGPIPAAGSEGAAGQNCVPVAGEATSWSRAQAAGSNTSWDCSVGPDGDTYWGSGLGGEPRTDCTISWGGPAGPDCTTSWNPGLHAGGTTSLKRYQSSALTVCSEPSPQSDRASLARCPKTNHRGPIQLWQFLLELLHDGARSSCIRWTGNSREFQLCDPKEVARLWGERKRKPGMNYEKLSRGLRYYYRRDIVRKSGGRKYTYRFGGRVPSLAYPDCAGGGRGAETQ
To be noted: protein: recombinant; tags: N-terminal GST; dsDNA, one strand shown. The procedure, abridged:
as §1

In assay [8] the target is T5, ELF3 (Homo sapiens, UniProt P78545 1-371).
T5 sequence: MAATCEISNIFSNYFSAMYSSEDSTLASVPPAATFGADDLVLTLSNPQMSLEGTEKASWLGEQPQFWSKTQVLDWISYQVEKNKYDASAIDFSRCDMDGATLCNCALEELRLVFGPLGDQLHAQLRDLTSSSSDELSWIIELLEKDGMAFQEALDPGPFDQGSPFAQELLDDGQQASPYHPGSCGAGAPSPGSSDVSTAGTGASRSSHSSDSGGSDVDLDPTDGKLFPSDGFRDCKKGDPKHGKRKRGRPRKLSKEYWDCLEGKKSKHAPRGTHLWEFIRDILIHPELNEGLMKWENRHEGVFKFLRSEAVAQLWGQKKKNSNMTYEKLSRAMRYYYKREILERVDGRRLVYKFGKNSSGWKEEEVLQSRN
As to conditions: protein: recombinant; tags: N-terminal GST; dsDNA, one strand shown. The method, boiled down:
as §1

Assay [9] concerns the target CRX (Homo sapiens, UniProt O43186 1-299). To be noted: protein: recombinant; tags: N-terminal GST; dsDNA, one strand shown. The method, boiled down: as §1
The target of assay [10] is ETV1 (Homo sapiens, UniProt P50549 1-477). As to conditions: protein: recombinant; tags: N-terminal GST; dsDNA, one strand shown. The procedure, abridged: as §1
Sequence of ETV1 (P50549 whole entry): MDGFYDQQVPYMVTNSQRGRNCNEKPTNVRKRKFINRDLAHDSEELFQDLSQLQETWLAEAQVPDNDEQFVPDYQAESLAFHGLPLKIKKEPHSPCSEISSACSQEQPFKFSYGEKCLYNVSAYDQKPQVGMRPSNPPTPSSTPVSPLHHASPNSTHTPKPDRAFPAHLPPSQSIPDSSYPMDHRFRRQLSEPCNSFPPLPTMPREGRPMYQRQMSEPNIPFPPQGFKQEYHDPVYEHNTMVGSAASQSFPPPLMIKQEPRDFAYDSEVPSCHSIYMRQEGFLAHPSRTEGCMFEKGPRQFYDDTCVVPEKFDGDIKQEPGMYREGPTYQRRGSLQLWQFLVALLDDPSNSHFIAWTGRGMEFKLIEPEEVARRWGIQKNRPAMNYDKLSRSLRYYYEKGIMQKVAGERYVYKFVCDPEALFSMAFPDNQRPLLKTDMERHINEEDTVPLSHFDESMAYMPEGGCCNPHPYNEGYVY
Assay [11] has as its target T6, ERF (Homo sapiens, UniProt P50548 1-548).
T6 sequence: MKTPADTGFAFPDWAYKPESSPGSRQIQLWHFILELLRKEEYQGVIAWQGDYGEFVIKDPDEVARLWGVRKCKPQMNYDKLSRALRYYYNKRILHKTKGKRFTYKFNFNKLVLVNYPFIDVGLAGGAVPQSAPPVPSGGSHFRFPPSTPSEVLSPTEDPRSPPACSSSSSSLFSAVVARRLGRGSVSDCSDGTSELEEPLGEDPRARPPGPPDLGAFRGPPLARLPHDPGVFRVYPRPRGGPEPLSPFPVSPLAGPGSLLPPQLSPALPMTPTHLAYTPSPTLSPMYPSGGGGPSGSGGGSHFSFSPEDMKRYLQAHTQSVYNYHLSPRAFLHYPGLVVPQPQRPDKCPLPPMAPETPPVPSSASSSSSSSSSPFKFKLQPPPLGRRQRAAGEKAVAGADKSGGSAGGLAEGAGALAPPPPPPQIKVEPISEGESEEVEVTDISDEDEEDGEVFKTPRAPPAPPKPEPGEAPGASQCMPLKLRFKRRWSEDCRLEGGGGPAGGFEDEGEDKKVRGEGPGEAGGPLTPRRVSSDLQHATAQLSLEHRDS
To be noted: protein: recombinant; tags: N-terminal GST; dsDNA, one strand shown. The method, boiled down:
as §1

In assay [12] the target is T7, ETV3L (Homo sapiens, UniProt Q6ZN32 1-361).
T7 sequence: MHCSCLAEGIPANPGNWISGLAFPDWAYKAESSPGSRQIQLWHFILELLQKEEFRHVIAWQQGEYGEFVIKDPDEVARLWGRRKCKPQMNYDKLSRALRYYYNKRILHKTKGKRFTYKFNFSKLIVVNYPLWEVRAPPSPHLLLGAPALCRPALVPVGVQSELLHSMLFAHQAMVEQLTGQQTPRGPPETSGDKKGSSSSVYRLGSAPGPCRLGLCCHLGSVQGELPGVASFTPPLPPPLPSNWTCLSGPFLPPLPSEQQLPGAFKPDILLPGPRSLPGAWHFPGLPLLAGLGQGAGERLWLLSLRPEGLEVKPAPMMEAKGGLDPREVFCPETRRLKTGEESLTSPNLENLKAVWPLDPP
To be noted: protein: recombinant; tags: N-terminal GST; dsDNA, one strand shown. The method, boiled down:
as §1

Assay [13] has as its target T8, ETS2 (Homo sapiens, UniProt P15036 1-469).
T8 sequence: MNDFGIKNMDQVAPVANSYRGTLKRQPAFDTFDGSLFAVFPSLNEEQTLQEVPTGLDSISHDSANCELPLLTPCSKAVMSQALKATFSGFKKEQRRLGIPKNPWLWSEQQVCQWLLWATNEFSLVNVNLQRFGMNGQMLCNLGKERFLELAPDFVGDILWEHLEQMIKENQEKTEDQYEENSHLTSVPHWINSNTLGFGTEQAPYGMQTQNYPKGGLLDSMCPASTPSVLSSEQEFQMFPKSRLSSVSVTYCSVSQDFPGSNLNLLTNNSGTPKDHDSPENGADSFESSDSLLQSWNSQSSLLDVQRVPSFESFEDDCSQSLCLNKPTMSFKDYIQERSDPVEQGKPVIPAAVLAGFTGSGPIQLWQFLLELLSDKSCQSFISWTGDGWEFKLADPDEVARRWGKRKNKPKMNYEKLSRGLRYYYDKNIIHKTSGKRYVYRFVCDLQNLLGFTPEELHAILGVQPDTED
To be noted: protein: recombinant; tags: N-terminal GST; dsDNA, one strand shown. The procedure, abridged:
as §1

Assay [14] has as its target T9, SPDEF (Homo sapiens, UniProt O95238 1-335).
T9 sequence: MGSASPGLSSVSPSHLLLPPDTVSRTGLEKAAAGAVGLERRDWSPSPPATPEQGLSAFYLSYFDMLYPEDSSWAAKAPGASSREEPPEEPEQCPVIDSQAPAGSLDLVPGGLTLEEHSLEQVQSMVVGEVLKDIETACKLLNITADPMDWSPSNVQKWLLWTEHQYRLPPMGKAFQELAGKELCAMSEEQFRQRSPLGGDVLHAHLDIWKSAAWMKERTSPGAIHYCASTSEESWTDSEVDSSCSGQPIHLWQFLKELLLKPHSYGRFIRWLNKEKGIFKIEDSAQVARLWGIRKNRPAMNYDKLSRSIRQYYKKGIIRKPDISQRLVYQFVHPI
To be noted: protein: recombinant; tags: N-terminal GST; dsDNA, one strand shown. The procedure, abridged: as §1

Assay [15] addresses T10, ETV7 (Homo sapiens, UniProt Q9Y603 1-341).
T10 sequence: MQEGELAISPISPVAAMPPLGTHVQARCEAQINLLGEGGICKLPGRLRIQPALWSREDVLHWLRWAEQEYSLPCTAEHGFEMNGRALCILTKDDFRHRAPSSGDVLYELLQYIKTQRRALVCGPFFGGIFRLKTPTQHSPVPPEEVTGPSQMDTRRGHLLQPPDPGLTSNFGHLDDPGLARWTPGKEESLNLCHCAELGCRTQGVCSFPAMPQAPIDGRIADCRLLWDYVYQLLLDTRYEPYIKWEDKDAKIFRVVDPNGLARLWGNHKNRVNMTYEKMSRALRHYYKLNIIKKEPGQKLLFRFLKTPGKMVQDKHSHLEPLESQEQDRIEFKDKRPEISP
As to conditions: protein: recombinant; tags: N-terminal GST; dsDNA, one strand shown. The method, boiled down: as §1

The target of assay [16] is T11, ELF5 (Homo sapiens, UniProt Q9UKW6-2 1-255).
T11 sequence: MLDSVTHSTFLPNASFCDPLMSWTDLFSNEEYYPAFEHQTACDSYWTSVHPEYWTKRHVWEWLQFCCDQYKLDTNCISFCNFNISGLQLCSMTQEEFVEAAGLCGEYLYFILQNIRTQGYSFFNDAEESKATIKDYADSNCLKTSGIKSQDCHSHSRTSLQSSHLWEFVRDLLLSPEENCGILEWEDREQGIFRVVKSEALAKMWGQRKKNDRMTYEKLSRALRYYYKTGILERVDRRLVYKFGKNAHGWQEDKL
To be noted: protein: recombinant; tags: N-terminal GST; dsDNA, one strand shown. The method, boiled down: as §1

The target in assay [17] is T12, ETV3 (Homo sapiens, UniProt P41162-2 1-143).
T12 sequence: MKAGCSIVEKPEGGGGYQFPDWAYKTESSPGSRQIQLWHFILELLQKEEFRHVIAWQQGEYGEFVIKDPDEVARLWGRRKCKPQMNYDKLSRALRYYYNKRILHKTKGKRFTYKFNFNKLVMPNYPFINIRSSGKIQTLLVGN
To be noted: protein: recombinant; tags: N-terminal GST; dsDNA, one strand shown. The method, boiled down:
as §1

Assay [18] deals with ETV6 (Homo sapiens, UniProt P41212 1-452). As to conditions: protein: recombinant; tags: N-terminal GST; dsDNA, one strand shown. The method, boiled down: as §1
Sequence of ETV6 (P41212 whole entry): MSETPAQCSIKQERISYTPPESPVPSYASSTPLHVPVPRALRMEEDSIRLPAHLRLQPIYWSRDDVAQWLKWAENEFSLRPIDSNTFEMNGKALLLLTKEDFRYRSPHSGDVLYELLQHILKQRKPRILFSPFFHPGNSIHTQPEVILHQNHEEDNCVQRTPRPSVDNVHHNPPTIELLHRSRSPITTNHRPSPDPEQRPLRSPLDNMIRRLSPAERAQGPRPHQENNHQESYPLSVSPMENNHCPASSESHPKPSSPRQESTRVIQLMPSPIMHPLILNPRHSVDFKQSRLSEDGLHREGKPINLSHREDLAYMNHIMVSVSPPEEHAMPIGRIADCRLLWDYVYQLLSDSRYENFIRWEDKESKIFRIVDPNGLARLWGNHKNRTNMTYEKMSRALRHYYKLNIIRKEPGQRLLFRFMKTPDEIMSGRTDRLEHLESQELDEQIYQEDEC

Sequence of CRX (O43186 whole entry): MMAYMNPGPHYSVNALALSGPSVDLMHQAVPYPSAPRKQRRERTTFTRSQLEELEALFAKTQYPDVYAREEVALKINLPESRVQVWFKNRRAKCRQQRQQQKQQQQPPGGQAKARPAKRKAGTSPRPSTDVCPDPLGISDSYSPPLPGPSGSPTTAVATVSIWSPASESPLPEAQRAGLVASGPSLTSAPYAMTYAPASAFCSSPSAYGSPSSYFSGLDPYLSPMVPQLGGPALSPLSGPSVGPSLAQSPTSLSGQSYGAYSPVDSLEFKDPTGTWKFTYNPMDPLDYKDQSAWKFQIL
Sequence of ELF4 (Q99607 whole entry): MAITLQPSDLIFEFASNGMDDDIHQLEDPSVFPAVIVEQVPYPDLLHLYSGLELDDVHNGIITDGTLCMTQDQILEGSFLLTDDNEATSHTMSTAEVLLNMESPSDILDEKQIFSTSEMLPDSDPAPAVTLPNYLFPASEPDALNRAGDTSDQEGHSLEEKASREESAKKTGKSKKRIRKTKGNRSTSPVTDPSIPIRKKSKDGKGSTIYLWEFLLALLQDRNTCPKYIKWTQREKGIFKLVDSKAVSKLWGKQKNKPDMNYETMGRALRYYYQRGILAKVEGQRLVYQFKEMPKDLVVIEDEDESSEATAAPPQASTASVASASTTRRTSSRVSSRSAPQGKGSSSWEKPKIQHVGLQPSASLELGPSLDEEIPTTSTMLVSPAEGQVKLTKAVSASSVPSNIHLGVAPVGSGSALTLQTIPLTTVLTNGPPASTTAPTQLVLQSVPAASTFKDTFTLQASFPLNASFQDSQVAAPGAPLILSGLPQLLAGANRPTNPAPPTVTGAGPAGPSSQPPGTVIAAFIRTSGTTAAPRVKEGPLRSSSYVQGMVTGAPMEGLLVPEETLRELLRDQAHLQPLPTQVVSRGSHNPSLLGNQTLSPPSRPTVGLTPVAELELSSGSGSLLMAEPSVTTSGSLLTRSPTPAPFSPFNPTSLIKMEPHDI
Sequence of ETV5 (P41161 whole entry): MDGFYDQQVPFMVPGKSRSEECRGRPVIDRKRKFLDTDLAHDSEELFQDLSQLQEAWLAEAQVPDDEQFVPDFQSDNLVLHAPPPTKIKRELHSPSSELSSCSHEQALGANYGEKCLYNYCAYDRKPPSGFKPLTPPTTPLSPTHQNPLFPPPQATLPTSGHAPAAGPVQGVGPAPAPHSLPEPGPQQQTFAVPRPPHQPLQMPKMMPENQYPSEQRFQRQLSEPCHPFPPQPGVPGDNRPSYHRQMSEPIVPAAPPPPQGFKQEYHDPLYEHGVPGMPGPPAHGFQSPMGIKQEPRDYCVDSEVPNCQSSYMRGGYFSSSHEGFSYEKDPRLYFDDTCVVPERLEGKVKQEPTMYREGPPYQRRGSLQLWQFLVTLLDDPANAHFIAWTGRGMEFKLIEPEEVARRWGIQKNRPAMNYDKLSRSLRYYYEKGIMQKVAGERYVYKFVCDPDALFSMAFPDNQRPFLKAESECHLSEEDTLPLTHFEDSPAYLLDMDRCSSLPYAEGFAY
Sequence of HSF1 (Q00613 whole entry): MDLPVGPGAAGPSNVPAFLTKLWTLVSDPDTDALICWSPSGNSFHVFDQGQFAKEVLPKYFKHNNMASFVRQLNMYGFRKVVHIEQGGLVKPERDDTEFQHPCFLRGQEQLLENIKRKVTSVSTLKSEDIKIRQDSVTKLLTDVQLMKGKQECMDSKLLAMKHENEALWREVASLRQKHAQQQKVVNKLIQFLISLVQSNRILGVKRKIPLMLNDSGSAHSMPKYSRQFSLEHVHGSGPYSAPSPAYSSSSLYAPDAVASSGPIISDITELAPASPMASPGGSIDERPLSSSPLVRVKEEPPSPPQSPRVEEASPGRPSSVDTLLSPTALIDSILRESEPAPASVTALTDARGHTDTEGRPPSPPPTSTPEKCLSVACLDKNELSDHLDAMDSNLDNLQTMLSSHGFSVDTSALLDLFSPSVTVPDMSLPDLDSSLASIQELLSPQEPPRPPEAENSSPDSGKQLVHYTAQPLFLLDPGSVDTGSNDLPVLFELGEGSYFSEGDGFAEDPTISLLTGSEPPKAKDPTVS

For CATCTC, the binding signal in [1] was 1.2 fold enrichment (6-mer frequency, TF over GST control); in assay [2] it was 1.29 fold enrichment (6-mer frequency, TF over GST control); in assay [3] it was 1.26 fold enrichment (6-mer frequency, TF over GST control); in assay [4] it was 1.46 fold enrichment (6-mer frequency, TF over GST control); in [5], 1.26 fold enrichment (6-mer frequency, TF over GST control); in [6], 1.42 fold enrichment (6-mer frequency, TF over GST control). Besides, the binding signal is 1.4 fold enrichment (6-mer frequency, TF over GST control) in assay [7]; 1.23 fold enrichment (6-mer frequency, TF over GST control) in assay [8]; 1.16 fold enrichment (6-mer frequency, TF over GST control) in assay [9]; 1.26 fold enrichment (6-mer frequency, TF over GST control) in [10]; 1.25 fold enrichment (6-mer frequency, TF over GST control) in assay [11]; 1.32 fold enrichment (6-mer frequency, TF over GST control) in [12]. The binding signal was 1.36 fold enrichment (6-mer frequency, TF over GST control) in assay [13]; 1.24 fold enrichment (6-mer frequency, TF over GST control) in [14]; 1.15 fold enrichment (6-mer frequency, TF over GST control) in [15]; 1.22 fold enrichment (6-mer frequency, TF over GST control) in assay [16]; 1.29 fold enrichment (6-mer frequency, TF over GST control) in assay [17]; 1.26 fold enrichment (6-mer frequency, TF over GST control) in [18].
